Data as given in PubChem BioAssay (NCATS).
Results filed as inconclusive are left out. Where a call stands in place of a potency, no number is given. Values without a mark were called inactive. Calls of active or inactive are those of the source. The call rests on the fitted dose curve; in most records, active means well fitted inhibition curve with a large enough effect; inconclusive means small, poorly fitted or top-dose-only effect; inactive means flat fitted curve, though single readings scatter.

What was measured:
[1] = qHTS profiling for inhibitors of Plasmodium falciparum proliferation (AID 504749); on all read-outs here: nearly all actives have a fitted effect of over 60% in size; settings: P. falciparum in erythrocytes, SYBR Green DNA, 72 h; for activity, negative = inhibition: at 28.7 µM (top of the series)
Procedure, shortened: (§1)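 Quantitative HTS: compounds pinned into medium, infected erythrocytes added (0.3% parasitemia, 2.5% hematocrit), 72 h culture at 37 C under 5% CO2. Saponin/Triton lysis with SYBR Green I, overnight RT, then fluorescence read.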

AA1029 = test: as above; settings: P. falciparum in erythrocytes, SYBR Green DNA, 72 h; series mostly up to 28.7 µM
Procedure, shortened: as §1

AS120 = test: as above; settings: P. falciparum in erythrocytes, SYBR Green DNA, 72 h; series mostly up to 28.7 µM
Procedure, shortened: as §1

C2A = test: as above; settings: P. falciparum in erythrocytes, SYBR Green DNA, 72 h; series mostly up to 28.7 µM
Procedure, shortened: as §1

7G8 = test: as above; settings: P. falciparum in erythrocytes, SYBR Green DNA, 72 h; series mostly up to 28.7 µM
Procedure, shortened: as §1

3D7 = test: as above; settings: P. falciparum in erythrocytes, SYBR Green DNA, 72 h; series mostly up to 28.7 µM
Procedure, shortened: as §1

ATS189 = test: as above; settings: P. falciparum in erythrocytes, SYBR Green DNA, 72 h; series mostly up to 28.7 µM
Procedure, shortened: as §1

ATS95 = test: as above; settings: P. falciparum in erythrocytes, SYBR Green DNA, 72 h; series mostly up to 28.7 µM
Procedure, shortened: as §1
Potency means the concentration at half of the fitted maximal effect.

SMILES	activity, negative = inhibition ([1]; parasite line A)	activity, negative = inhibition ([1]; parasite line B)	Potency (AA1029)	Potency (AS120)	Potency (C2A)	Potency ([1]; parasite line A)	Potency (7G8)	Potency (3D7)	Potency (ATS189)	Potency (ATS95)	Potency ([1]; parasite line B)
Cc1nnc2n1-c1ccc(Cl)cc1C(c1ccccc1)=NC2	-6.67%	6.11%	inactive	inactive	inactive	–	–	–	–	–	–
C=CCN1C[C@H](C)N([C@H](c2ccc(C(=O)N(CC)CC)cc2)c2cccc(OC)c2)C[C@H]1C	–	–	–	–	–	10000 nM (active)	5010 nM (active)	–	–	–	–
CC(C)NC(C)C	6.47%	12.2%	inactive	inactive	inactive	–	inactive	inactive	inactive	inactive	–
O=C1Nc2ccc(Cl)cc2C(c2ccccc2Cl)=NC1O (configuration not stated)	2.17%	-14%	inactive	inactive	inactive	–	inactive	inactive	inactive	–	–
O=C1c2ccccc2C(=O)c2ccccc21	-2.68%	6.43%	inactive	inactive	inactive	–	5010 nM (active)	–	–	inactive	–
CC(C)(C)NCC(O)c1cc(Cl)c(N)c(C(F)(F)F)c1 (configuration not stated)	–	–	7940 nM (active)	5620 nM (active)	10000 nM (active)	14100 nM (active)	4470 nM (active)	inactive	7080 nM (active)	–	4470 nM (active)
C=C(C)[C@H]1CN[C@H](C(=O)O)[C@H]1CC(=O)O	3.91%	11.4%	inactive	inactive	inactive	–	–	inactive	inactive	inactive	–
Clc1ccc(C(c2ccc(Cl)cc2)C(Cl)(Cl)Cl)cc1	4.12%	–	inactive	inactive	inactive	–	8910 nM (active)	–	–	inactive	–
c1ccc2c(c1)sc1ccccc12	-4.2%	–	inactive	inactive	inactive	–	inactive	inactive	inactive	inactive	–
O=C(Nc1ccc(Br)cc1)c1cc(Br)cc(Br)c1O	6.84%	4.1%	inactive	inactive	inactive	–	inactive	inactive	inactive	inactive	–
O=C1CN=C(c2ccccc2)c2cc([N+](=O)[O-])ccc2N1	0.461%	15.1%	inactive	inactive	inactive	–	inactive	inactive	inactive	inactive	–
NC(=O)c1cc([N+](=O)[O-])cc([N+](=O)[O-])c1	–	-21.3%	inactive	inactive	inactive	7940 nM (active)	–	–	–	inactive	–
Clc1cccc(SC2CCNCC2)n1	12.4%	2.53%	inactive	inactive	inactive	–	–	inactive	inactive	inactive	–
CCC(C)(C)c1ccc(O)cc1	2.92%	14.5%	inactive	inactive	inactive	–	inactive	inactive	inactive	–	–
C[C@]12CC[C@@H]3c4ccc(OC(=O)N(CCCl)CCCl)cc4CC[C@H]3[C@@H]1CC[C@@H]2O	15.2%	2.03%	inactive	inactive	inactive	–	inactive	inactive	inactive	inactive	–
CN1C[C@H](C(=O)N[C@]2(C)O[C@@]3(O)[C@@H]4CCCN4C(=O)[C@H](Cc4ccccc4)N3C2=O)C=C2c3cccc4[nH]cc(c34)C[C@H]21	–	–	1000 nM (active)	562 nM (active)	3550 nM (active)	1410 nM (active)	79.4 nM (active)	891 nM (active)	3160 nM (active)	708 nM (active)	1580 nM (active)
O=C(N/N=C/c1ccc([N+](=O)[O-])o1)c1cc([N+](=O)[O-])cc([N+](=O)[O-])c1O	–	–	100 nM (active)	141 nM (active)	17.8 nM (active)	447 nM (active)	inactive	891 nM (active)	316 nM (active)	–	70.8 nM (active)
NC(=O)CS(=O)C(c1ccccc1)c1ccccc1 (configuration not stated)	11.3%	9.97%	inactive	inactive	inactive	–	–	inactive	inactive	inactive	–
CN1C(=O)C(O)N=C(c2ccccc2)c2cc(Cl)ccc21 (configuration not stated)	4.85%	–	inactive	inactive	inactive	–	inactive	inactive	inactive	inactive	–
CCCCCCC(=O)CCCCCC/C=C/C[C@@H](O)[C@H](O)[C@@](N)(CO)C(=O)O	16.1%	7.92%	inactive	inactive	inactive	–	inactive	inactive	inactive	inactive	–
